Assays:
Conditions in all cases: concentration: 1 μM, replicates: in singlicate; n = 1
[1] = test system: PRKCI
[2] = test system: PRKCQ
[3] = test system: PRKD1
[4] = test system: PRKD2
[5] = test system: PRKD3
[6] = test system: PRKG1
[7] = test system: PRKG2
[8] = test system: T1, PRKR
T1 construct: gene EIF2AK2

[9] = test system: PRKX
[10] = test system: PRP4
[11] = test system: T2, PYK2
T2 construct: gene PTK2B

[12] = test system: QSK
[13] = test system: RAF1
[14] = test system: RET
[15] = test system: RIOK1
[16] = test system: RIOK2
[17] = test system: RIOK3
[18] = test system: RIPK1
[19] = test system: RIPK2
[20] = test system: RIPK4
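Also: KINOMEscan kinase panel screen.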

How did the “%Inh” value [1] turn out when `Fc1ccc(-c2ncn(CCCN3CCOCC3)c2-c2ccccn2)cc1` [SB-211742] was run?
The value was 100%.

And the “%Inh” value [2]?
Its value is 0%.

What about the “%Inh” value [3] of the same compound?
The value was 0%.

What about the “%Inh” value [4] of the same compound?
The value was 31%.

And the “%Inh” value [5]?
The value was 0%.

What about the “%Inh” value [6] of the same compound?
The value was 0%.

And the “%Inh” value [7]?
The value was 1%.

What about the “%Inh” value [8] of the same compound?
The value was 12%.

And the “%Inh” value [9]?
The value was 0%.

And the “%Inh” value [10]?
Its value is 44%.

And the “%Inh” value [11]?
Its value is 0%.

And the “%Inh” value [12]?
Its value is 0%.

And the “%Inh” value [13]?
Its value is 29%.

What about the “%Inh” value [14] of the same compound?
Its value is 7%.

What about the “%Inh” value [15] of the same compound?
The value was 27%.

And the “%Inh” value [16]?
The value was 0%.

What about the “%Inh” value [17] of the same compound?
Its value is 41%.

And the “%Inh” value [18]?
The value was 0%.

What about the “%Inh” value [19] of the same compound?
Its value is 0%.

What about the “%Inh” value [20] of the same compound?
The value was 0%.

With `O=c1cc(N2CCOCC2)nc2n(Cc3cccc(Cl)c3Cl)c(C3CC3)nn12` [GSK2358994] as the compound, how does the “%Inh” value [1] read?
The value was 4%.

And the “%Inh” value [2]?
Its value is 0%.

And the “%Inh” value [3]?
Its value is 13%.

What about the “%Inh” value [4] of the same compound?
Its value is 0%.

And the “%Inh” value [5]?
Its value is 17%.

What about the “%Inh” value [6] of the same compound?
The value was 14%.

What about the “%Inh” value [7] of the same compound?
The value was 0%.

What about the “%Inh” value [8] of the same compound?
Its value is 0%.

What about the “%Inh” value [9] of the same compound?
Its value is 0%.

What about the “%Inh” value [10] of the same compound?
Its value is 0%.

What about the “%Inh” value [11] of the same compound?
The value was 0%.

And the “%Inh” value [12]?
The value was 0%.

What about the “%Inh” value [13] of the same compound?
The value was 0%.

What about the “%Inh” value [14] of the same compound?
The value was 8%.

What about the “%Inh” value [15] of the same compound?
Its value is 13%.

And the “%Inh” value [16]?
The value was 25%.

And the “%Inh” value [17]?
Its value is 37%.

And the “%Inh” value [18]?
The value was 0%.

And the “%Inh” value [19]?
The value was 0%.

And the “%Inh” value [20]?
Its value is 16%.

Which “%Inh” value [1] does the source give for `Nc1nc(-c2ccc3c(N)n[nH]c3c2)cc(N2CCCC2)n1` [GSK2227430] here?
Its value is 0%.

And the “%Inh” value [2]?
The value was 18%.

And the “%Inh” value [3]?
Its value is 0%.

What about the “%Inh” value [4] of the same compound?
Its value is 0%.

And the “%Inh” value [5]?
The value was 13%.

What about the “%Inh” value [6] of the same compound?
The value was 0%.

What about the “%Inh” value [7] of the same compound?
Its value is 75%.

What about the “%Inh” value [8] of the same compound?
The value was 0%.

And the “%Inh” value [9]?
Its value is 1%.

What about the “%Inh” value [10] of the same compound?
Its value is 46%.

What about the “%Inh” value [11] of the same compound?
Its value is 20%.

And the “%Inh” value [12]?
Its value is 0%.

What about the “%Inh” value [13] of the same compound?
Its value is 0%.

And the “%Inh” value [14]?
The value was 0%.

And the “%Inh” value [15]?
The value was 48%.

And the “%Inh” value [16]?
The value was 2%.

What about the “%Inh” value [17] of the same compound?
The value was 56%.

And the “%Inh” value [18]?
Its value is 0%.

And the “%Inh” value [19]?
The value was 0%.

What about the “%Inh” value [20] of the same compound?
The value was 11%.

What does the source list for `O=C1NC(=O)C(N2CCc3ccccc32)=C1c1cccc(Cl)c1` [SB-408010]?
%Inh [1]: 1%; %Inh [2]: 29%; %Inh [3]: 4%; %Inh [4]: 6%; %Inh [5]: 3%; %Inh [6]: 0%; %Inh [7]: 0%; %Inh [8]: 0%; %Inh [9]: 0%; %Inh [10]: 8%; %Inh [11]: 12%; %Inh [12]: 0%; %Inh [13]: 0%; %Inh [14]: 4%; %Inh [15]: 5%; %Inh [16]: 0%; %Inh [17]: 30%; %Inh [18]: 0%; %Inh [19]: 0%; %Inh [20]: 0%

What does the source list for `C[C@@H](Oc1cc(-n2cnc3ccc(NC(=O)NC(C)(C)C)cc32)sc1C(N)=O)c1ccccc1Cl` [GSK346294]?
%Inh [1]: 0%; %Inh [2]: 15%; %Inh [3]: 2%; %Inh [4]: 14%; %Inh [5]: 24%; %Inh [6]: 3%; %Inh [7]: 15%; %Inh [8]: 0%; %Inh [9]: 21%; %Inh [10]: 43%; %Inh [11]: 0%; %Inh [12]: 0%; %Inh [13]: 0%; %Inh [14]: 24%; %Inh [15]: 56%; %Inh [16]: 0%; %Inh [17]: 34%; %Inh [18]: 21%; %Inh [19]: 14%; %Inh [20]: 4%
